Here are results for 23 compounds from PubChem BioAssay (EPA / NIEHS).

Records with an inconclusive call do not appear. The source made the active and inactive calls. Rule for the calls: active = hit-call score of the fitted dose curve at least 0.9, where 1 is the maximum; inconclusive = response in the unintended direction; inactive = score below 0.9.

A short description of this assay: ACEA_ER_80hr: ACEA Biosciences xCELLigence Real-Time Cell Analysis on Estrogen Receptor Agonism for Proliferation (AID 2282667). Particulars: T47D proliferation, impedance (xCELLigence), 80 h. In a few lines: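 T-47D cells monitored by electrical impedance (xCELLigence) with compound present throughout; 80 h timepoint, positive-direction fitting versus DMSO. Eight-point 1:4 dilutions from 100 uM final, duplicate plates.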
On to `ClC1=C(Cl)[C@]2(Cl)[C@@H]3[C@@H](Cl)[C@@H](Cl)C[C@@H]3[C@@]1(Cl)C2(Cl)Cl`, for which the compound was called inactive.

Consider `O=C(OC1CCCCC1)c1ccccc1C(=O)OC1CCCCC1`, for which the result was inactive.

For the compound `O=P(O)(O)c1ccccc1`, the result was inactive.

For `COc1cc2c(cc1OC)[C@@]13CCN4CC5=CCO[C@H]6CC(=O)N2[C@H]1[C@H]6[C@H]5C[C@H]43`, the outcome was inactive.

Consider `CC(=O)OC(c1ccccc1)C(Cl)(Cl)Cl` (stereo not drawn), for which the compound was called inactive.

As to `ClC(Cl)=C(Cl)C(Cl)=C(Cl)Cl`, the compound was classed as inactive.

On to `ClCCBr`, for which the call was inactive.

As for `CC1(C)CCC(Cc2ccc(Cl)cc2)C1(O)Cn1cncn1` (stereo not drawn), the outcome was inactive.

Take `COP(=O)(OC)O/C(=C\Cl)c1cc(Cl)c(Cl)cc1Cl`: the outcome was inactive.

As for `COC(=O)c1sccc1S(=O)(=O)NC(=O)Nc1nc(C)nc(OC)n1`, the compound was classed as inactive.

As for `CCOP(=O)(CN(CCO)CCO)OCC`, the outcome was inactive.

Turning to `CC(C)=C[C@@H]1[C@@H](C(=O)OCc2coc(Cc3ccccc3)c2)C1(C)C`, the call was inactive.

In the case of `CCC1(c2ccc(N)cc2)CCC(=O)NC1=O` (stereo not drawn), the outcome was inactive.

Regarding `CC(C)OC(=S)S`, the outcome was inactive.

Consider `COc1ccc(OC)c(C=O)c1`, for which the outcome was inactive.

For `Cc1cc(Cl)ccc1O[C@H](C)C(=O)O`, the call was inactive.

With `CCCCP(CCCC)CCCC`, the compound was classed as inactive.

Turning to `CCOP(=S)(OCC)SCSP(=S)(OCC)OCC`, the outcome was inactive.

Consider `O=[N+]([O-])c1ccc2c3c(cccc13)CC2`, for which the outcome was inactive.

As to `O=C(O)CCC(F)(C(F)(F)F)C(F)(F)F`, the outcome was inactive.

As to `CCOC(=O)CP(=O)(OCC)OCC`, the compound was called inactive.

With `CC1CN1P(=O)(N1CC1C)N1CC1C` (stereo not drawn), the compound was classed as inactive.

As for `CC(C)c1cccc(C(C)C)c1O`, the call was inactive.
